SMILES strings stand for the structures. Out of some 310,000 compounds screened, about 1,400 (0.45%) were called active.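 How the source made its calls: active means B-score, a plate-corrected calcium signal, over three deviations above library mean, with baseline fluorescence within five deviations of library mean; inactive means the rest.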 The sample as a whole holds a higher share of actives than the screen did.

The experiment deals with Regulator of G-protein signaling 4 (Homo sapiens) (UniProt P49798). As to the kind of experiment: blockers of RGS4 function in M3R calcium signaling – cell-based, HEK293 M3R inducible RGS4, calcium flux, primary screen (AID 463165).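 Further: RGS4 expression induced by doxycycline in cells with stable M3 receptor.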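 On B-score: B-score is computed from the integrated fluorescence ratio over baseline after carbachol; higher B-score means a larger calcium signal and so more RGS4 inhibition.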 Particulars: Fluo-4 calcium flux, at 10 µM, triggered by carbachol at its EC20; active compounds read high. In general terms: Calcium flux is commonly read through the fluorescence of an indicator in the cells.
Regulator of G-protein signaling 4 (Homo sapiens), sequence (P49798 whole entry, looked up): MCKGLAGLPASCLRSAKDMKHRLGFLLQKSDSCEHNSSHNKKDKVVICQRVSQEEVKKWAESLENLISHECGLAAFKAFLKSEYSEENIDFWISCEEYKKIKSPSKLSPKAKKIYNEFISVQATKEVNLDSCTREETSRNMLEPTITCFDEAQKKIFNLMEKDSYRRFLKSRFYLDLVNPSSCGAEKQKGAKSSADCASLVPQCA
Turning to `Cc1ccc(-n2c(SCC(=O)N3CCC(C(=O)O)CC3)nc3ccccc3c2=O)cc1C`, the B-score result is “inactive”.
In the case of `Nc1ccccc1SCc1cc([N+](=O)[O-])cc2c1OCOC2`, the B-score entry was “inactive”.
As for `COc1cc2c(cc1OC)C(/C=C/c1ccco1)=NCC2`, the B-score result was “inactive”.
`Cc1nn(Cc2ccccc2)c2c1C(c1ccccc1)C(C#N)=C(N)O2` (stereo not drawn): the B-score entry is “inactive”.
Regarding `O=C(O)CCCCCCCCc1cn(CN2C(=O)c3ccccc3C2=O)nn1`, the B-score entry is “inactive”.
Consider `COc1ccccc1-n1c(-c2cc(-c3ccco3)[nH]n2)n[nH]c1=S`, for which the B-score entry was “inactive”.
Take `COc1ccccc1C1C(C#N)=C(N)Oc2c1c(-c1ccccc1)nn2-c1ccccc1` (stereo not drawn): the B-score was 8.32 (active).
`O=C(CN1C(=O)COc2ccc(Cl)cc21)N1CCOCC1`: the B-score result was “inactive”.
Consider `Nc1nc(Nc2ccccc2F)nc(NC2CCCCC2)c1[N+](=O)[O-]`, for which the B-score entry was “inactive”.
The figure for `O=C1Nc2ccc(Br)cc2/C1=N/N=C/C1=C(N2CCOCC2)C(=C\c2ccccc2)/CC1` is 13.1 (active); for `Cn1c(N2CCOCC2)c(C=O)c2ccccc21` it is “inactive”.
Consider `Cc1ccccc1OC(=O)Cn1c(C(F)(F)F)nc2ccccc21`, for which the B-score result is “inactive”.
As to `CC(CO)N1CCS(=O)(=O)CC1` (stereo not drawn), the B-score result was “inactive”.
Regarding `COc1cc(NC(=O)CSC(=S)N2CCCC2)c(OC)cc1Cl`, the B-score entry is “inactive”.
The entry for `COc1ccc(C2C(C#N)=C(/N=C/N3CCOCC3)OC3=C2C(=O)CC(C)(C)C3)cc1OC` (stereo not drawn) is “inactive”; for `COc1ccc(C(=O)/C=C/c2ccc(OC3CSC3)cc2)cc1` it is “inactive”.
Turning to `CCOC1CS(=O)(=O)CC1OCC` (stereo not drawn), the B-score result is “inactive”.
The value for `O=[N+]([O-])/C=C/c1ccc2c(ccn2Cc2ccccc2)c1` was 44.8 (active).
The entry for `O=C(Nc1cccc(Cl)c1)OCc1ccccn1` is “inactive”; for `Cc1cc(C)nc(SCC(=O)c2ccc(Cl)cc2)n1` it is “inactive”; for `CC(=O)Nc1ccc(S(=O)(=O)Nc2cccc(NC(=O)C(C)(C)C)c2)cc1` it is “inactive”.
The value for `Cc1ccc(N(C(=O)c2ccc(CN3CCOCC3)o2)C(C(=O)NCCC(C)C)c2cccs2)c(C)c1` (stereo not drawn) was “inactive”; that for `COc1ccc(/C=C/C(=O)c2ccc(OC)cc2O)cc1` was 6.02 (active); that for `O=C(c1cccnc1)N(c1cc2sc(=O)oc2c2ccccc12)S(=O)(=O)c1ccccc1` was “inactive”.
Turning to `O=c1c(-c2cccc(Cl)c2)c[nH]n1-c1ccccc1`, the B-score entry was “inactive”.
For the compound `O=C1c2ccccc2NC(c2ccc(-c3cccc(Cl)c3)o2)N1O` (stereo not drawn), the B-score was 8.05 (active).
With `Cn1c(-c2ccco2)nc2cc3ccccc3cc21`, the B-score is 8.29 (active).
As to `CCOc1ccc(OCC)c(NC(=O)CCS(=O)(=O)c2ccc(C)cc2)c1`, the B-score entry was “inactive”.
For the compound `O=C(CN1CCCCCC1)Nc1ccc(Cl)cc1F`, the B-score result is “inactive”.
The value for `CC(=O)NCC(O)c1ccc([N+](=O)[O-])cc1` (stereo not drawn) was “inactive”.
The figure for `Cc1ccsc1/C=N/n1c(=S)[nH]nc(C)c1=O` is 5.78 (active); for `CC(C)=CCCC1(C)C=Cc2c(ccc3c2[nH]c2cc(O)c(C)cc23)O1` (stereo not drawn) it is “inactive”.
For the compound `C1=C(N2CCOCC2)/C(=C/c2nc3ccccc3[nH]2)CC1`, the B-score was 5.95 (active).
The entry for `COc1cccc(OC)c1C(=O)Nc1ccc(Cc2ccncc2)cc1` is “inactive”; for `COCCNC(=O)CSc1nc2c(n1-c1ccccc1)CCCC2` it is “inactive”.
The value for `COc1ccc(CC(=O)NC2CCSc3ccccc32)cc1OC` (stereo not drawn) was “inactive”; that for `O=C(O)C(c1ccccc1)N1C(=O)/C(=C\c2ccc(-c3cccc(Cl)c3)o2)SC1=S` (stereo not drawn) was 10.3 (active).
Turning to `CCCN(CCC)S(=O)(=O)c1ccc(C(=O)N2CC3CCC(CC3)C2)cc1`, the B-score result is “inactive”.
Take `O=C(Oc1c(-c2ccco2)oc2ccccc2c1=O)c1cccnc1`: the B-score entry was “inactive”.
The value for `CCCc1nn(C)c2c(=O)[nH]c(-c3cc(S(N)(=O)=O)ccc3OCC)nc12` was “inactive”; that for `CC(C)(C)OC(=O)CNC(=O)c1[nH]cnc1C(=O)N[C@@H](Cc1ccccc1)C(=O)OCc1ccccc1` was “inactive”.
Take `COc1cccc(N2CC(C(=O)NCc3n[nH]c(=O)c4ccccc34)CC2=O)c1` (stereo not drawn): the B-score entry is “inactive”.
For `O=C(CSc1ncn[nH]1)N/N=C/c1ccc(F)cc1`, the B-score entry is “inactive”.

The values above are taken from PubChem BioAssay AID463165 (Johns Hopkins Ion Channel Center, 2010).
